Rows were chosen to be rich in hits. Some 6.5% of all compounds tested hit in one or more screens of this group.
VACV mCherry inh = vaccinia inhibition (mCherry reporter); Vaccinia virus mCherry reporter infection, fluorescence; Potency, µM (highest dose often 36.5 µM), without a hit: top-dose activity change, negative = inhibition, usual class: inhibitors; actives 0.63% (n = 310,000); AID 720579; calls by dose curve; tested in A549 cells; further: potency means the concentration at half of the fitted maximal effect; nearly all actives have a fitted effect of over 35% in size
HCMV inh = inhibitors of human cytomegalovirus. actives 4.5% (n = 410,000). activity change, negative = inhibition, % at 57.5 µM. HFF cells, HCMV-luciferase reporter, 72 h; hits give low values; in the data active means activity change below about -60%; inconclusive means no clear call, values can overlap the other calls; inactive means above about -39%
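Compounds were evaluated in HFFs infected with an HCMV luciferase reporter virus (MOI 1 PFU/cell). Luciferase in lysates collected 72 h post infection served as the replication measure.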
VACV Venus inh = vaccinia inhibition (Venus reporter); Vaccinia virus Venus reporter expression, fluorescence; Potency, µM (doses to about 36.5 µM), for inactives: at the top dose activity change, negative = inhibition, actives largely listed as inhibitors; actives 0.46% (n = 330,000); AID 720580; calls by dose curve; tested in A549 cells; further: potency means the concentration at half of the fitted maximal effect; nearly all actives have a fitted effect of over 30% in size
Marburg entry inh = Marburg virus entry inhibition | Marburg virus pseudotyped entry inhibition, cell reporter | Potency, µM (doses to about 37.8 µM), for the others: at the top dose activity change, negative = inhibition, usual class: inhibitors | actives 1.8% (n = 300,000) | AID 540276; calls by dose curve; tested in HEK293 cells; further: potency means the concentration at half of the fitted maximal effect
FMDV antiviral = blocks foot and mouth disease virus; actives 1.2% (n = 410,000); AID 1159524; Potency, µM (top dose mostly 57.9 µM), for the others: at the top dose activity change, negative = inhibition, usual class: inhibitors; FMDV antiviral cell-based qHTS; calls by dose curve; tested in HEK293T cells; further: read-out not given here; potency means the concentration at half of the fitted maximal effect; nearly all actives have a fitted effect of over 45% in size
LASV entry inh = blocks Lassa virus binding to or entry into cells. Lassa virus pseudotype entry inhibition, cell reporter. Potency, µM (top dose mostly 37.9 µM), inactives show top-dose activity change, negative = inhibition, actives largely listed as inhibitors. actives 1.2% (n = 300,000); calls by dose curve; tested in HEK293 cells; further: potency means the concentration at half of the fitted maximal effect; nearly all actives have a fitted effect of over 50% in size
* = called active by the depositor; i = inactive; ? = inconclusive; nt = no result given; [ ] = remark or other dose. On the % scale 0 is the no-effect control and ±100 the full control effect.

SMILES	VACV mCherry inh	HCMV inh	VACV Venus inh	Marburg entry inh	FMDV antiviral	LASV entry inh
COC(=O)c1c(C(=O)OC)c(-c2ccc(Br)cc2)n2c1CS(=O)C2 (centres undefined)	nt	-26	nt	nt	13%	nt
O=C(Nc1cc(C(=O)N2CCN(CCO)CC2)c2c(c1)ncn2C1CCCC1)c1ccccc1	-3%	nt	0%	nt	-12%	nt
Cc1ccccc1OCC(=O)N(Cc1ccc(N(C)C)cc1)CC1CCCO1 (centres undefined)	-15%	-63*	-14%	-11%[46.1 µM]	4%	?
Cc1cn([C@H]2C[C@H](O)[C@@H](CNC(=O)[C@H]3CCC(=O)N3)O2)c(=O)[nH]c1=O	-13%	-7	-7%	nt	5%	nt
CCOC(=O)N1CCN(C(=O)c2ccc(NS(=O)(=O)c3ccc(C)cc3)cc2)CC1	-1%	-76*	-20%	-23%	-26%	-22%
CCN(CC)c1cc(C)c2cc(NC(=O)/C=C/c3ccc(C)cc3)ccc2n1	-10%	-11	-11%	?	0%	3%[46.1 µM]
CC(=O)c1c(C)[nH]c(C(=O)Nc2ccc(Cl)c(S(=O)(=O)N3CCOCC3)c2)c1C	?	94	-26%	?	22µM*	?
C#CCOCCOCCOCCNc1nc(N2CCN(C(=O)CCCCCCCCCCNC(=O)[C@H](CCCCN)n3cc(CCO)nn3)CC2)nc(N2CCN(C(=O)CCCCCCCCCCNC(=O)[C@H](CCCN=C(N)N)n3cc(C[C@@H](C)CC)nn3)CC2)n1	?	nt	10µM*	nt	?	nt
Cc1ccc(CCNC(=O)CN2C(=O)COc3ccc(S(=O)(=O)N4CCCC4)cc32)cc1	i	-87*	-16%	nt	-7%	1%[46.1 µM]
COc1ccc(/C=N/NC(=O)CN(CCc2ccccc2)S(=O)(=O)c2ccc(NC(C)=O)cc2)cc1OC	i	33	-6%	?	-10%	?
CC1CN(CC(=O)Nc2cccc(C(=O)Nc3cccc(C(F)(F)F)c3)c2)CC(C)O1 (centres undefined)	-13%	-27	?	?	?	?
C=CCOc1ccc(/C=C2\SC(N)=NC2=O)cc1OC	nt	116	nt	nt	0%	nt
O=C(O)c1ccc(CN2C(=O)c3cccc4c([N+](=O)[O-])ccc(c34)C2=O)cc1	-3%	nt	-5%	?	?	-29%[46.1 µM]
COc1cc(Cl)ccc1OCc1cc(C(=O)N(C)C2CC(C)(C)NC(C)(C)C2)no1	i	-4	-19%	-28%	-14%	?
CC1CCCN(S(=O)(=O)c2ccc(C(=O)NC(C)c3ccccc3)cc2)C1 (centres undefined)	-20%	-10	-21%	3%	-9%	-3%
CC(C)c1ccc(NC(=O)C2CCC(CNS(=O)(=O)c3ccc4c(c3)CCCC(=O)N4)CC2)cc1 (centres undefined)	?	-25	?	nt	25µM*	?
Cc1ccc(Nc2nc(N/N=C/c3c[nH]c4ccccc34)nc(N3CCOCC3)n2)cc1	?	3	?	0.21µM*	?	15µM*
CC[C@]12c3[nH]c4ccc(Cl)cc4c3CCN1C(=O)[C@@H](CC(=O)NCCc1ccccn1)C[C@@H]2C(=O)N1CCN(C(=O)C2CC2)CC1	0%	-15	-15%	-1%	-12%	nt
COC(=O)[C@H](c1ccccc1)N1CCCCCC1	nt	nt	nt	10%[46.1 µM]	nt	nt
COc1ccccc1N1CCN(c2nc(CNC(=O)c3ccc(C)c(C)c3)nc3ccccc23)CC1	i	nt	0%	nt	2%	nt
O=c1[nH]c(=O)n(C2CC(O)C(CO)O2)cc1C(F)(F)F (centres undefined)	2µM*	nt	-26%	nt	0%	nt
Cc1ccc(S(=O)(=O)CC(=O)Nc2cccc(C)n2)cc1	-12%	28	4%	?	14%	12%[46.1 µM]
COc1cccc(Cn2c(=O)c(CCc3ccccc3)nc3cnc(OC)nc32)c1	nt	nt	nt	nt	-13%	nt
Cc1ccc(N2C(N)=NC(N)=NC23CCCC3)c(C)c1	nt	-67*	1%	37%	-18%	5%
CC[n+]1ccccc1/C=C1\Sc2ccc(C)cc2N1C	nt	-97*	nt	nt	?	nt
SMILES	VACV mCherry inh	HCMV inh	VACV Venus inh	Marburg entry inh	FMDV antiviral	LASV entry inh
CCCn1c(SCc2nc(-c3ccc(OC)c(OC)c3)no2)nnc1-c1ccccc1	-21%	-15	-14%	5.6µM*	-8%	-26%[46.1 µM]
CC(C)Sc1nc2c(cnn2-c2ccccc2)c(=O)[nH]1	-22%	47	-21%	?	-7%	-6%
O=C(COC(=O)CNC(=O)c1ccco1)Nc1ccc(Cl)cn1	-1%	14	6%	-1%	1%	-19%
COc1ccc(/C=C/C(=O)N2CCc3c(cnc(C)c3CNS(=O)(=O)c3cccs3)C2)cc1	-26%	nt	-15%	nt	-7%	nt
Cc1ccc(NC(=O)CSc2nc(=O)n(CCN(C)C)c3c2CCCC3)cc1Cl	-11%	-8	-28%	?	10%	?
COc1ccc(/C=C/C(=O)c2nc3ccccc3n2CC(=O)c2ccc(OC)cc2)cc1	nt	19	nt	?	-11%	-25%
CN(c1ccc(OCC(=O)Nc2nc3ccccc3s2)cc1)S(=O)(=O)c1ccccc1	nt	?	nt	0%	11µM*	nt
COc1ccc(/C=C/C(=O)c2ccc(C)c([N+](=O)[O-])c2)cc1O	-18%	24	-22%	?	-26%	?
COc1ccc(-n2nc3c(N4CCC(C(=O)NCCc5ccccc5)CC4)nnc(C)c3c2C)cc1	?	2	?	nt	-23%	-5%[46.1 µM]
CCc1ccc(CNC(=O)CCCn2c(=O)c3cccn3c3cccnc32)cc1	nt	12	nt	nt	-14%	nt
CCc1cccc(NC(=O)CSC2=Nc3ccccc3N=C(c3ccc(F)cc3)C2)c1	-11%	-35	-14%	nt	-23%	0%[46.1 µM]
O=[N+]([O-])c1cc(-c2ccccc2)cc([N+](=O)[O-])c1O	-14%	-87*	-10%	-2%[46.1 µM]	?	4%[46.1 µM]
O=C(NCc1cccc(C(F)(F)F)c1)C1C(=O)Nc2ccccc2C(=O)N1C1CCCC1 (centres undefined)	19%	-8	-9%	nt	2%	nt
Cc1ccc(-c2cc3nc(-c4ccccc4)cc(N)n3n2)cc1	-11%	61	-5%	-17%[46.1 µM]	3%	12%
CCOc1ccc(C(NC(C)=O)c2cc(Cl)c3cccnc3c2O)cc1 (centres undefined)	5µM*	nt	?	nt	nt	nt
Cc1ccc(CN2CCC(n3nccc3NC(=O)C3CCOC3)CC2)cc1C (centres undefined)	i	142	-4%	4%	-21%	7%
CC(C)C(=O)N1CCN(c2ccc(NC(=O)c3cccs3)cc2Cl)CC1	nt	-85*	nt	nt	?	nt
Cc1ccc(Nc2c3c(nc4nncn24)CCC3)cc1C	-31%	-88*	-13%	5%[46.1 µM]	-27%	-10%[46.1 µM]
CC1=NOC(=O)/C1=C\c1ccc(-c2ccccc2Br)o1	nt	-10	nt	nt	25µM*	nt
O=C(NCc1cccnc1)C1CCN(S(=O)(=O)c2cc([N+](=O)[O-])ccc2Cl)CC1	14µM*	-29	?	-29%	?	1%
COc1ccc(-c2nc(-c3ccncc3)no2)cc1	nt	99	nt	nt	-1%	nt
COc1cc(OC)cc(C(=O)Nc2ccc3c(c2)CCCN3C(=O)c2cccs2)c1	-17%	-77*	-12%	nt	?	?
Cc1nn(C)c(C)c1S(=O)(=O)NC1CCCC1	nt	-16	-14%	8%[46.1 µM]	3%	9%

Compound activity from PubChem.
